MITF act = increases MITF-driven TRPM1 promoter luciferase signal | activation, % at 12.5 µM | SK-MEL-5 TRPM1-promoter luciferase, 24 h; % of positive control, neutral wells = 0 | AID 588334 | 0.75% of 300,000 active;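 active = mean activation of at least 80% with every replicate also reaching 80%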;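 also: 0% = neutral control wells and 100% = parthenolide positive control wells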
HSF-1 act = increases HSF-1 driven luciferase reporter signal | activation, % at 9 µM | NIH3T3-HGL HSF-1 luciferase reporter, MG132, 8 h; 100% = twice DMSO control signal | AID 504408 | 1.7% of 300,000 active;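 active = mean replicate activation of at least 50% with a set share of replicates each reaching 50%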;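 also: 0% = median of the neutral control wells and 100% = twice that signal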
Wnt act = activates Wnt/beta-catenin signaling in a reporter cell assay | activation, % at 9.35 µM | AID 743398 | 1.2% of 300,000 active | activator, plate reader; in the data active = activation above about 30%, passing the limit was not always enough;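 also: 0% = neutral control wells and 100% = positive control wells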
esBAF inh = blocks esBAF chromatin remodeling in mouse ES cells; Bmi1-luciferase knock-in reporter, 24 h; 100% = twice the neutral-well signal; 2% of 350,000 active; reporter increase, % at 12.5 µM; in the data active = activation above about 40%;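 also: 0% = median of the plate's neutral control wells and 100% = double that signal; a rise in the Bmi1 reporter signal indicates esBAF inhibition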
HSF1 inh = HSF1 inhibition; NIH3T3-HGL HSE-luciferase, MG132-induced, luminescence 8 h; stronger effect = lower value; activity change, negative = inhibition, % at 7.5 µM (by protocol); 0.77% of 300,000 active; AID 2098;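 active = more than half of replicate wells show activity change below -50%, luminescence cut by over half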;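 also: luciferase reports HSF-1 transcriptional activity via heat shock element; 0% = median of DMSO wells and -100% = zero luminescence signal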
SMARCA2 activ = increases SMARCA2 function in MMTV reporter cells. MG213 cells, MMTV-luciferase reporter, dexamethasone, overnight. activation, % at 9.1 µM. 1% of 370,000 active; in the data active = activation above about 7.8%;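 also: 0% = vehicle wells and 100% = reference activator wells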
SMARCA2 act conf = confirmation of SMARCA2 (BRM) function activators. MG213 cells, MMTV-luciferase with dexamethasone, luminescence, overnight; MG213 cells expressing E1A, Rb sequestered; DMSO wells 0%, reference activator 100%. 30% of 3,500 active. shares compounds with SMARCA2 activ. activation, % at 9.1 µM;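 active = activation above its plate's cutoff, the mean activation of tested wells plus 3 SD, cut at about 7.9% in these data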
GAL4-VP16 Luc = activates GAL4-VP16 luciferase, flagging SMARCA2 activator hits; HEK293 GAL4-VP16 pG5luc reporter, luciferase luminescence; scaled: DMSO wells 0%, SAHA wells 100%; 41% of 3,500 active; activation, % at 9.1 µM; shares compounds with SMARCA2 activ; AID 686939;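 active = activation above the solvent-only control well mean plus 3 SD, averaged across control plates, cut at about 5.2% in these data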
Starred values were filed as active, the others as inactive; x = not tested or not shown. Shown are actives, neighbours in structure and some others; about 4.3% of the full set was active somewhere.

SMILES | MITF act | HSF-1 act | Wnt act | esBAF inh | HSF1 inh | SMARCA2 activ | SMARCA2 act conf | GAL4-VP16 Luc
CC1CCN(CC(=O)c2ccc3c(c2)OCCO3)CC1 | 50 | 20 | 0 | 4 | -2 | 8.0* | 7 | 9.6*
C[C@@H]1CN([C@@H](C)CO)C(=O)CCCn2cc(nn2)CO[C@@H]1CN(C)C(=O)Oc1cccc2ccccc12 | x | x | x | 2 | x | x | x | x
COc1ccc(-n2c(SC)nc3ccccc3c2=O)cc1 | 2 | -8 | x | 3 | -5 | -2 | x | x
O=C(Cc1ccccn1)N1CCCCN2[C@H](CO)[C@H](c3ccc(Br)cc3)[C@H]2C1 | x | x | x | -3 | x | x | x | x
Clc1ccc(N2CCN(Cc3ccccc3Cl)CC2)cc1 | 12 | 1 | 1 | 2 | 4 | 8.2* | 1 | 1
CN1[C@H](CO)[C@H]2c3ccccc3NC[C@H]21 | x | x | x | -1 | x | x | x | x
C[C@H]1CN([C@@H](C)CO)C(=O)CCCn2nncc2CO[C@@H]1CN(C)C(=O)Oc1ccc2ccccc2c1 | x | x | x | 1 | x | x | x | x
O=C(Cc1ccccn1)N1CCCCN2[C@H](CO)[C@H](c3ccc(-c4ccccc4F)cc3)[C@@H]2C1 | x | x | x | 9 | x | x | x | x
O=C(c1ccccc1F)N1CCC2(CC1)OCCO2 | 2 | 9 | 1 | 1 | -1 | -2 | x | x
CC(C)CC#Cc1ccc([C@H]2[C@@H](CO)N3CCCCN(C(=O)Cc4ccccn4)C[C@H]23)cc1 | x | x | x | 1 | x | x | x | x
CC=Cc1ccc2n(c1=O)C[C@@H]1[C@@H](CO)[C@H](C(=O)OC)[C@H]2N1S(=O)(=O)c1ccccc1C (mixture of isomers) | x | x | x | 1 | x | x | x | x
NC(Cc1ccccc1)c1csc(Nc2ccccn2)n1 (stereo not given) | x | x | 20 | x | x | 13* | 8.2* | 0
OC12ONC(c3ccccn3)C1N1CCC2CC1 (stereo not given) | -2 | -4 | 14 | -7 | 4 | 10.0* | 2 | 1
Fc1cccc(F)c1-c1nc(-c2ccc(Cl)cc2)no1 | x | 24 | 65* | 64* | 14 | 8.2* | 13* | 3
CC1CCCN(CC(=O)c2ccc(Cl)c(Cl)c2)C1 (stereo not given) | -1 | 7 | -1 | x | 4 | -1 | x | x
Cc1cc2c(cc1C)NP(=S)(c1ccccc1)N2 | 71 | x | -3 | 39 | x | 9.3* | 6 | 8.3*
CN/C=C(/Cl)P(=O)(OC(C)C)OC(C)C | -5 | 16 | 2 | x | 7 | 8.0* | 4 | -1
Cc1ccccc1CN1Cc2cnnn2-c2ccccc2C1C#N (stereo not given) | -96 | x | -7 | 1 | x | 9.2* | -9 | -1
CN(C)C(=O)Oc1cccc(-c2cn3cc(Cl)ccc3n2)c1 | 48 | 30 | 15 | 38 | 19 | 26* | 18* | 6.3*
O=C(c1cc(S(=O)(=O)N2CCCCC2)ccc1F)N1CCC2(CC1)OCCO2 | -1 | 6 | -2 | -5 | 0 | 8.1* | -5 | 0
CN(C)P(=O)(C(Cl)=C(N1CCCCC1)N1CCCCC1)N(C)C | 7 | -15 | 0 | -5 | -8 | 19* | 39* | -2
Clc1ccccc1CN1CCN(c2ccccc2)CC1 | 0 | 2 | -1 | 0 | -10 | 4 | x | x
COc1ccc(-c2nc3ccccc3c(=O)o2)cc1 | 19 | 23 | 7 | 50* | 17 | 9.8* | 8.7* | 7.4*
CCOC(=O)c1c(C)[nH]c(C(=O)C(C)N2CCCC2)c1C (stereo not given) | 5 | 9 | 0 | x | -5 | 8.4* | 0 | 1
COC(=O)[C@H]1[C@H](CO)[C@H]2Cn3c(ccc(-c4ccncc4)c3=O)[C@@H]1N2S(=O)(=O)c1ccccc1F | x | x | x | 1 | x | x | x | x
COc1cccc(-c2ccc3n(c2=O)C[C@H]2[C@H](CO)[C@@H](C(=O)O)[C@@H]3N2Cc2ccccc2F)c1 | x | x | x | 2 | x | x | x | x
Cc1ccccc1NC(=S)NC(NC(=O)CF)C(Cl)(Cl)Cl (stereo not given) | -1 | -18 | -1 | x | -7 | 9.2* | 3 | -1
COC(=O)[C@@H]1[C@@H](CO)[C@@H]2Cn3c(ccc(-c4cccc(F)c4)c3=O)[C@H]1N2C(=O)CC1CC1 | x | x | x | -2 | x | x | x | x
COC(=O)C(O)(c1ccc(NC(=O)NC2CCCCC2)cc1)C(F)(F)F (stereo not given) | 50 | -5 | -2 | 30 | -15 | 10* | 8 | 5.2*
COc1ccc(NC(=S)NC(NC(=O)CF)C(Cl)(Cl)Cl)c([N+](=O)[O-])c1 (stereo not given) | 23 | -2 | x | -5 | -5 | -1 | x | x
